In PubChem BioAssay AID2314 (National Center for Advancing Translational Sciences (NCATS), 2010):
Hit rate of the full screen: of about 300,000 compounds, about 37,000 (12%) were called active. This is one part of a sample in which actives are shown more often than they occur. Values without a mark were called inactive. Cut-off read from the data, not from the text of the source: active = max response mostly above about 13% (no sharp cut-off); inactive = mostly below about 14%.

Assay: Cycloheximide Counterscreen for Small Molecule Inhibitors of Shiga Toxin; note: read at 38.3 µM for the half of the compounds with a filed dose; 0% is about no effect
Settings: cell reporter, cycloheximide protein synthesis inhibition counterscreen; hits give high values

| SMILES | max response |
| --- | --- |
| NC(=O)c1cc(S(=O)(=O)N2CCCC2)ccc1OCc1ccc(F)cc1 | 8.59% |
| COC(=O)c1cc(S(=O)(=O)N2CCC(C(N)=O)CC2)oc1C | -3.53% |
| CC(=O)c1c(C)oc2ccc(NS(=O)(=O)c3ccc(C(=O)O)cc3)cc12 | -0.66% |
| COc1ccc(N/N=C2/CCCCC2=O)cc1 | 29.4% |
| Cc1ccc(NC(=S)Nc2ccc(F)cc2)cc1 | 8.11% (active) |
| Cn1c(SCc2c(F)cccc2Cl)nnc1-c1cnccn1 | 56.4% (active) |
| O=C(Cn1c(=S)nc2ccccn21)N1CCc2ccccc2C1 | 22.4% (active) |
| Cc1ccc(S(=O)(=O)N(C)CC(=O)OCC(=O)Nc2ccccc2)cc1 | 3.68% |
| COC(=O)c1ccccc1NC(=S)NC(=O)c1ccccc1F | -2.77% |
| CC(C)[C@H](NC(=O)N1c2ccccc2NC(=O)[C@@H]1C(C)C)C(=O)N[C@H](C(=O)O)c1ccccc1 | 5.5% |
| COc1cc(CCC(=O)Nc2ccncc2Cl)cc(OC)c1OC | -2.42% |
| Cc1cnc(NC(=O)CSc2nnc(C)s2)s1 | 20.1% |
| CCC(=O)Nc1nnc(S(=O)(=O)N(CC(C)C)c2ccccc2)s1 | 10.1% |
| O=C(CSc1nnc(-c2cnccn2)n1Cc1ccco1)c1ccc(Cl)c(Cl)c1 | 0.777% |
| Cc1[nH][nH]c(=O)c1N=Nc1ccccc1 | -2.86% |
| Cc1ccc(C)c(Cn2cnc3c(oc4ccccc43)c2=O)c1 | 20.1% (active) |
| CN(Cc1nc2ccccc2s1)C(=O)c1ccc(F)cc1 | 14.2% |
| COc1ccc(-c2nn(-c3ccccc3)cc2C(=O)Nc2nccs2)cc1OC | -1.49% |
| O=C(Nc1cccc(NC(=O)c2ccccc2[N+](=O)[O-])c1)c1ccccc1Cl | -2.59% |
| CN(C)/C=C(/C(=O)c1ccccc1)S(=O)(=O)c1ccc(Cl)cc1 | 9.87% |
| O=C(CN(C(=O)c1nsc(Cl)c1Cl)c1cccc(F)c1)NC1CCCC1 | -1.97% |
| CN(c1ccccc1)S(=O)(=O)c1cc(C(=O)Nc2nc3ccccc3[nH]2)ccc1Cl | 16.5% (active) |
| Cn1c(SCC(=O)N2CCCc3ccccc32)nc2ccccc2c1=O | -3.04% |
| Cc1cc(Nc2ccccc2)n(CCC#N)n1 | -3.59% |
| Cc1ccc(NC(=O)[C@H](Cc2ccccc2)NC(=O)C2CCNCC2)cc1 | -1.28% |
